Compound activity deposited in PubChem by National Center for Advancing Translational Sciences (NCATS).
JMJD2E inh – inhibitors of human JMJD2E histone demethylase; 1.6% of 230,000 active; B2RXH2; Potency, µM (doses to about 57.1 µM), for inactives: top-dose activity change, negative = inhibition, usual class: inhibitors; JMJD2E catalytic domain, FDH-coupled NADH fluorescence (FDH is formaldehyde dehydrogenase);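 also: 0% = wells with enzyme and -100% = buffer wells without enzyme; nearly all actives have a fitted effect of over 50% in size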
HTT ATP protect – protects HTT-Q103 PC12 cells, measured by ATP. AID 1471. 0.14% of 230,000 active. Potency, µM (highest dose often 56.4 µM), without a hit: cytoprotection (ATP increase), hits mostly activators. PC12 HTT-Q103 induced, cytoprotection, ATP luminescence, 40 h; also: % of control where 0% means no effect; nearly all actives have a fitted effect of over 45% in size
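Cells were plated at 1500 per well in phenol red-free DMEM with 5% equine and 5% calf serum. Tebufenozide (100 nM final) and compounds were added, then ATPlite reagent, and luminescence was read.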
HttQ103 aggreg – mutant huntingtin aggregation inhibition | PC12 HttQ103-GFP aggregates, Acumen cytometry, 40 h | Potency, µM (top dose mostly 46.1 µM), without a hit: at the highest dose activity change, negative = inhibition, usual class: inhibitors | 1.1% of 220,000 active | AID 1688; also: % is scaled to controls: 0 for no effect and ±100 for the full control effect; nearly all actives have a fitted effect of over 60% in size
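Read-out: GFP aggregate count by laser scanning cytometer (488 nm excitation, 500-530 nm emission, 1–25 µm objects >6 SD above background). Cells: PC12, inducible HTTex1-Q103-GFP, 100 nM tebufenozide; compounds titrated.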
L3MBTL1 block – inhibitors of human L3MBTL1; 0.66% of 230,000 active; AlphaScreen L3MBTL1–H3K9me1 peptide binding; Q9Y468; Potency, µM (top dose mostly 57.1 µM), for the others: at the highest dose activity, negative = inhibition, usual class: inhibitors; also: % is scaled to controls: 0 for no effect and ±100 for the full control effect; nearly all actives have a fitted effect of over 60% in size
Target sequence (Q9Y468 whole entry, looked up): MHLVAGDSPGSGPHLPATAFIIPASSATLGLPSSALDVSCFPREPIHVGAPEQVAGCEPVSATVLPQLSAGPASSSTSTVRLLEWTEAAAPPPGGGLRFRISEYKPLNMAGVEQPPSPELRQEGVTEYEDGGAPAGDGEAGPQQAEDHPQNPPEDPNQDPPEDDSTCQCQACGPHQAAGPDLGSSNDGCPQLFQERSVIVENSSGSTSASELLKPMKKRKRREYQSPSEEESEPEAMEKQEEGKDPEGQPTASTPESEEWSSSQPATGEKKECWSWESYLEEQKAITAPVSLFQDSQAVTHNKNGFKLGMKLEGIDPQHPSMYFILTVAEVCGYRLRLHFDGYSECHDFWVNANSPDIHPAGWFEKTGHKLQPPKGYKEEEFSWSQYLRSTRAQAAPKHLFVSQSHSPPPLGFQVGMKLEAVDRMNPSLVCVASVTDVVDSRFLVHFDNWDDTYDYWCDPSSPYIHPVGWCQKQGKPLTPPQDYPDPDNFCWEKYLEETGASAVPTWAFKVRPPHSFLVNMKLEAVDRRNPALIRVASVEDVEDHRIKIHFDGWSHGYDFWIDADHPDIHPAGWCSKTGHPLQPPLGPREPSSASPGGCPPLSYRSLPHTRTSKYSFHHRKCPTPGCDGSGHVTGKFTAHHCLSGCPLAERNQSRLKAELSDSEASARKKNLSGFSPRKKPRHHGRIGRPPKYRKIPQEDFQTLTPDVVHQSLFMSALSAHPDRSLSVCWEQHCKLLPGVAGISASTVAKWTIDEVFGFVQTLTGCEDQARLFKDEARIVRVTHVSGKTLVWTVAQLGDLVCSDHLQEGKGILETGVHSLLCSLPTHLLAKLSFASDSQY
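L3MBTL1 50 nM + b-AHA-H3(1-15)K9me1 75 nM, 30 min RT; compound added, 30 min RT; streptavidin donor/Ni-chelate acceptor beads 10 ug/mL each final, 30 min RT dark; AlphaScreen read.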
Starred values were filed as active, the others as inactive; ? = inconclusive; . = no result given; [ ] = dose if it differs, or a comment. Only some compounds are listed: those with a hit (about 1.8% of all), similar ones and a draw of the others. Unless noted, calls follow the shape of the dose curve; as a rule, active = well fitted curve in the direction sought with a large enough effect; inconclusive = small, poorly fitted or top-dose-only effect, or another doubt; inactive = no such curve, though single readings can be large; an effect the other way counts as inactive or inconclusive. Potency is read from the fitted curve at half-maximal effect.

SMILES	JMJD2E inh	HTT ATP protect	HttQ103 aggreg	L3MBTL1 block
Cc1noc(C)c1CSc1ccccc1C(=O)N1CCN(c2ccccc2)CC1	5.3%	43.9%[10 µM]	-2.8%	4.5%
CN(C)C1CCN(Cc2cc(COCc3ccccc3)c3cccnc3c2O)C1 (stereo not drawn)	.	.	.	10µM*
Cc1nc2cnc(N3CCN(C)CC3)nc2n(C)c1=O	.	-1.5%	.	.
CCNc1ncc2nc(-c3cccc(C#N)c3)c(=O)n(Cc3cccc(OC)c3)c2n1	.	-2.5%	.	.
Cc1cccc(N2CCN(C(=O)c3ccc(NS(=O)(=O)c4c(C)noc4C)cc3)CC2)c1C	6.1%	8.5%[10 µM]	20µM*	-4.6%
CCn1c(SCC(=O)N/N=C/C=C/c2ccco2)nc2ccccc21	-7.6%	19.6%[10 µM]	?	35.5µM*
C#CCCCO/N=C1/C[C@@H](O)[C@@H](O)[C@@H]2[C@@H]3C(=O)N(c4cccc(Oc5ccccc5)c4)C(=O)[C@H]3CC[C@H]12	.	-13.7%[10 µM]	.	.
CCOC(=O)c1c(C)oc2ccc(OC(=O)COc3c(F)c(F)c(F)c(F)c3F)cc12	?	.	12.6µM*	31.0%
CCCN(c1ccc(OCC)cc1)c1ncnc2nc[nH]c12	3.3%	6.1%[10 µM]	11.2µM*	6.4%
CC(=O)Nc1cccc(Oc2cnc3ccccc3n2)c1	6.5%	-13.4%	-33.0%	4.3%
O=C(Nc1cccnc1)C1(F)C(F)(F)C(F)(F)C(F)(F)C(F)(F)C1(F)F	-4.5%	-53.8%	6.31µM*	7.3%
Cc1cc(Nc2ccccc2)c2c([N+](=O)[O-])ccc(C)c2n1	-2.6%	13.9%[10 µM]	8.5%	15.8µM*
CC(C)NC(=O)c1c(O)c2ccccc2[nH]c1=O	?	-6.1%	-11.5%	.
Cc1ccc(-n2c(SCC(=O)N3CCCc4ccccc43)nnc2-c2cccnc2)c(C)c1	-3.6%	6.6%[10 µM]	5.6%	6.0%
CCCCCCCCCCCCCCCCOCCOCCOCCOCCOCCOCCOCCOCCOCCOCCOCCOCCOCCOCCOCCOCCOCCOCCOCCOCCO	.	-98.0%	?	.
O=S(=O)(Nc1cc2nc3ccccc3nc2n1Cc1ccccc1)c1ccc(Cl)cc1	?	-44.1%[10 µM]	?	3.98µM*
CCN1/C(=C/c2ccc3cc(C)ccc3[n+]2CC)Sc2ccccc21	-3.6%	-68.4%[10 µM]	0.355µM*	-4.7%
CN(C)c1nc(-c2ccoc2)nc2ccccc12	-20.8%	17.4%	.	.
COc1ccc(Nc2cccccc2=O)cc1	4.3%	5.0%	-30.3%	-5.7%
COc1ccc(N2CCn3c2nc2c3c(=O)n(CCCc3ccccc3)c(=O)n2C)c(OC)c1	-6.4%	-66.5%[0.074 µM]	11.2µM*	-8.0%
O=c1cc(-c2ccc(O)c(O)c2)oc2cc(OC3OC(CO)C(O)C(O)C3O)cc(O)c12 (stereo not drawn)	11.2µM*	-29.9%[1.9 µM]	.	.
CCN(C(=O)CSc1nc2cc(Cl)ccc2c(=O)n1Cc1ccco1)C1CCS(=O)(=O)C1 (stereo not drawn)	-26.9%	2.82µM*	25.3%	.
CCC(=O)N(CC)C1=C(O)c2ccccc2C(=O)C1=O	-8.3%	-44.1%	-5.2%	-10.7%
CN1/C(=C\C=N\NC(=O)c2ccc(O)cc2)C(C)(C)c2ccccc21	?	22.9%[10 µM]	-18.8%	-23.4%
CC(=O)NC1[C@H](O)C[C@@](O)(C(=O)O)O[C@H]1[C@H](O)[C@H](O)CO (stereo partly drawn)	.	?	2.2%	.
SMILES	JMJD2E inh	HTT ATP protect	HttQ103 aggreg	L3MBTL1 block
O=C(N/N=C/c1cc(Br)ccc1O)c1cccc(N2CCCC2=O)c1	28.2µM*	.	2.24µM*	-7.9%
Cc1ccc(-n2nc(-c3ccco3)cc2C(=O)O)c(C)c1	?	?	7.2%	7.94µM*
c1ccc(-c2csc3ncnc(NCCCN4CCOCC4)c23)cc1	2.9%	-12.6%[10 µM]	0.1%	20.0%[11.4 µM]
CN(C)C(=O)CSc1nnc(-c2ccc(F)cc2)c2ccccc12	0.9%	-1.2%[10 µM]	-7.9%[9.22 µM]	3.1%
O=C(N/N=C/c1cccc(O)c1)c1ccccc1O	-4.7%	.	16.2%[9.22 µM]	-5.5%
N#C/C(=C\c1ccc(OC(=O)c2ccc(Br)s2)cc1)c1nc2ccccc2[nH]1	17.8µM*	6.5%[10 µM]	-1.9%	1.8%
O=P(c1ccccc1)(c1ccccc1)c1nc(-c2ccc(Cl)cc2)oc1N1CCOCC1	3.16µM*	-18.8%	19.9%[9.22 µM]	-7.2%
CC(C)(C)c1ccc(O)c(N=Cc2cc(Br)ccc2O)c1	28.2µM*	30.6%[10 µM]	4.3%[9.22 µM]	-17.3%
